This note sets out measurements from the antibiotic and cytotoxicity screens of Wong et al. (2023).

Structures are written as SMILES. Hit rate of the full screen: of about 39,000 compounds, about 3,300 (8.5%) were called active. The full list was thinned out, with actives kept by preference.

This experiment deals with HepG2. The experiment in a line: cytotoxicity call (relative viability < 0.9). The conditions noted are these: 10 µM.
For the compound `C[C@@H]1CN([C@@H](C)CO)C(=O)c2cc(NC(=O)Nc3ccc4c(c3)OCO4)ccc2O[C@@H](C)CCCCO[C@@H]1CN(C)S(=O)(=O)c1ccc(F)cc1`, the cytotoxicity call is “inactive”.

As for `C#CCOc1ccc(-c2c(C(=O)NC3CCCCC3)oc(OC)c2S(=O)(=O)c2ccc(Cl)cc2)cc1`, the cytotoxicity call is “active”.

As for `COc1ccc(S(=O)(=O)Nc2ccc3c(c2)C(=O)N([C@@H](C)CO)C[C@H](C)[C@@H](CN(C)Cc2ccc(C(F)(F)F)cc2)OCCCC[C@@H](C)O3)cc1`, the cytotoxicity call is “active”.

Regarding `COc1ccc(NC(=O)N(C)C[C@@H]2OCc3ccccc3-c3c(n(C)c4ccccc34)C(=O)N([C@H](C)CO)C[C@@H]2C)c(OC)c1`, the cytotoxicity call is “inactive”.

Turning to `O=C(CCn1ccc(=O)[nH]c1=O)Nc1ccc2c(c1)NC(=O)CO2`, the cytotoxicity call was “inactive”.

For the compound `O=C(C[C@H]1CC[C@@H]2[C@H](COC[C@@H](O)CN2Cc2cc(F)ccc2F)O1)N[C@H]1CCN(Cc2ccccc2)C1`, the cytotoxicity call was “active”.

On to `COc1ccc(NC(=O)Nc2ccc3c(c2)C(=O)N([C@H](C)CO)C[C@@H](C)[C@H](CN(C)C(=O)Cc2ccccc2)OCCCC[C@H](C)O3)cc1`, for which the cytotoxicity call is “inactive”.

In the case of `C[C@@H]1CN([C@H](C)CO)C(=O)c2cc(NC(=O)CCCN(C)C)ccc2O[C@H]1CN(C)Cc1ccc(Oc2ccccc2)cc1`, the cytotoxicity call was “active”.

`OC[C@H]1O[C@@H](O)[C@@H](O)[C@@H](O)[C@@H]1O`: the cytotoxicity call was “inactive”.

With `C=c1ccccc1=C1NN=C(CN2CCCC2)O1`, the cytotoxicity call is “inactive”.

For the compound `Cc1sc(Nc2ccccc2)nc1-c1ccc(Cl)cc1`, the cytotoxicity call is “active”.

On to `CC(C)(C)[S@@](=O)N1Cc2cc(C(=O)NCc3ccc4c(c3)OCO4)nc(-c3cccc(-c4ccccc4)c3)c2[C@H]1CCO`, for which the cytotoxicity call is “inactive”.

For the compound `COc1ccc(CN(C)C[C@H]2Oc3c(NS(=O)(=O)c4c(C)noc4C)cccc3C(=O)N([C@H](C)CO)C[C@H]2C)cc1`, the cytotoxicity call was “inactive”.

For the compound `COc1ccc(CN2C[C@@H](C)[C@H](OC)CN(C)C(=O)c3ccc(NC(=O)c4nc5ccccc5s4)cc3OC[C@H]2C)cc1`, the cytotoxicity call is “inactive”.

`C[C@@H]1CN([C@@H](C)CO)C(=O)c2cc(NS(=O)(=O)c3cn(C)cn3)ccc2O[C@@H](C)CCCCO[C@H]1CN(C)C(=O)c1ccncc1`: the cytotoxicity call is “inactive”.

`CN(C)C(=O)c1ccc(-c2cccc(-c3nc(C(=O)NC4CCC4)cc4c3[C@@H](CCO)N([S@](=O)C(C)(C)C)C4)c2)cc1`: the cytotoxicity call is “inactive”.

Consider `Cc1noc(C)c1NC(=O)Nc1ccc2c(c1)C(=O)N([C@H](C)CO)C[C@H](C)[C@@H](CN(C)S(=O)(=O)c1ccccc1)OCCCC[C@@H](C)O2`, for which the cytotoxicity call is “inactive”.

For `CO[C@@H]1CN(C)C(=O)c2cc(NS(C)(=O)=O)ccc2OC[C@@H](C)N(C(=O)c2ccc3c(c2)OCO3)C[C@@H]1C`, the cytotoxicity call is “inactive”.

Turning to `C[C@H]1CN([C@@H](C)CO)S(=O)(=O)c2ccc(Br)cc2O[C@H]1CN(C)C(=O)Cc1ccncc1`, the cytotoxicity call was “inactive”.

As to `COc1ccc(CN(C)C[C@H]2OCCCC[C@@H](C)Oc3ccc(NC(=O)Nc4ccc(OC)cc4)cc3C(=O)N([C@H](C)CO)C[C@H]2C)cc1`, the cytotoxicity call was “active”.

Take `C[C@@H]1CCCCO[C@@H](CN(C)S(=O)(=O)c2cccs2)[C@@H](C)CN([C@@H](C)CO)C(=O)c2cc(NC(=O)c3ccccc3)ccc2O1`: the cytotoxicity call is “inactive”.

With `C[C@@H]1CN([C@@H](C)CO)C(=O)c2cc(NC(=O)Nc3ccc(F)cc3)ccc2O[C@H]1CN(C)Cc1ccc(Cl)c(Cl)c1`, the cytotoxicity call is “inactive”.

Take `COCC(=O)N1[C@H](C(=O)NCc2ccccc2)[C@@H](CO)[C@@H]2Cn3c(cccc3=O)[C@@H]21`: the cytotoxicity call was “inactive”.

Regarding `C[C@H](CO)N1C[C@H](C)[C@@H](CN(C)Cc2ccc(C(F)(F)F)cc2)OCCCC[C@H](C)Oc2ccc(NS(=O)(=O)c3cccs3)cc2C1=O`, the cytotoxicity call was “inactive”.

Turning to `CC(=O)N[C@H](Cc1ccc2ccccc2c1)C(=O)N[C@H](Cc1ccc(Cl)cc1)C(=O)N[C@H](Cc1cccnc1)C(=O)N[C@@H](CO)C(=O)N[C@@H](Cc1ccc(NC(=O)[C@@H]2CC(=O)NC(=O)N2)cc1)C(=O)N[C@H](Cc1ccc(NC(N)=O)cc1)C(=O)N[C@@H](CC(C)C)C(=O)N[C@@H](CCCCNC(C)C)C(=O)N1CCC[C@H]1C(=O)N[C@H](C)C(N)=O`, the cytotoxicity call was “inactive”.

As for `C[C@@H]1CN([C@@H](C)CO)C(=O)Cc2cc(NC(=O)Nc3ccc(F)cc3)ccc2O[C@H]1CN(C)CC1CCCCC1`, the cytotoxicity call is “inactive”.

Regarding `C[C@H]1CN(C(=O)CSc2nnc3c4ccccc4n(Cc4cccc(Cl)c4)c3n2)CCN1C(=O)c1ccccc1F`, the cytotoxicity call was “inactive”.

Take `CCOC(=O)c1nonc1N`: the cytotoxicity call is “inactive”.

For `COc1ccc(NC(=O)Nc2ccc3c(c2)C(=O)N([C@H](C)CO)C[C@@H](C)[C@H](CN(C)S(=O)(=O)c2ccc(OC)cc2)OCCCC[C@@H](C)O3)cc1`, the cytotoxicity call is “active”.

On to `C[C@@H]1CN([C@H](C)CO)C(=O)c2cc(NC(=O)CCC(F)(F)F)ccc2O[C@@H](C)CCCCO[C@@H]1CN(C)C(=O)CCC(F)(F)F`, for which the cytotoxicity call was “inactive”.

With `C=CCN1C(=O)[C@@]2(O[C@@H](CCn3cc([C@H](O)c4ccccc4)nn3)[C@H]([Si](C)(C)c3ccc(OC)cc3)[C@H]2C)c2cc(N3C(=O)c4cccc5cccc3c45)ccc21`, the cytotoxicity call was “inactive”.

Turning to `O=C(C[C@H]1C[C@H]2c3cc(NC(=O)c4ccc5c(c4)OCO5)ccc3O[C@H]2[C@H](CO)O1)NCc1ccc(Oc2ccccc2)cc1`, the cytotoxicity call is “active”.

Take `O=C1NC(=O)[C@@H](c2ccccc2)N1`: the cytotoxicity call was “inactive”.

Turning to `CCC(=O)N1CCC(C(=O)O)CC1`, the cytotoxicity call is “inactive”.

Take `C[C@@H]1CN([C@H](C)CO)C(=O)c2cc(NC(=O)C3CC3)ccc2O[C@H]1CN(C)Cc1ccc(-c2ccccc2)cc1`: the cytotoxicity call was “inactive”.

Turning to `Cc1noc(C)c1NC(=O)N(C)C[C@@H]1Oc2ccc(NS(=O)(=O)c3c(C)noc3C)cc2C(=O)N([C@H](C)CO)C[C@@H]1C`, the cytotoxicity call was “inactive”.

Regarding `C[C@@H]1CN([C@H](C)CO)C(=O)Cc2cc(NC(=O)Nc3ccc4c(c3)OCO4)ccc2O[C@H]1CN(C)Cc1ccc(Oc2ccccc2)cc1`, the cytotoxicity call was “inactive”.
